The values that follow come from ChEMBL document CHEMBL4513216, “Probing the Open Global Health Chemical Diversity Library for Multistage-Active Starting Points for Next-Generation Antimalarials” (ACS Infect Dis, 2020).

Screen size: about 69,000 compounds; about 8,600 (12%) showed an effect of 50% or more. Many of the other results were omitted from the sample, so strong results are more common in it than they were.

The subject of the test is Plasmodium berghei. The experiment in a line: Screen against P. berghei liver stage (PbLuc), transformed with Luciferase, at 10uM. The class given is functional, HepG2. The note with it: tested at 10 uM.
Take `Cc1cc2n(n1)[C@@H](C(F)(F)F)C[C@@H](C1CCN(C(=O)C(C)C)CC1)N2`: the INHIBITION is recorded as -26.2%. `CCOCc1cc(CNC2CCCc3c2cnn3CC)ccc1OC` (stereo not given): the INHIBITION is reported as 33.8%. For `Cc1noc(CNC(=O)CN(C)c2nc3c(C)ccc(C)c3s2)n1` the value was 57.8%; for `CC(=O)Nc1c(C)noc1C=Cc1ccc(S(=O)(=O)NC2CC2)cc1`, 47.2%.

In the case of `OC(CN1CCCCCCC1)c1ccc(OC(F)(F)F)cc1` (stereo not given), the INHIBITION is recorded as 19.2%. `Cc1cc(OCC(=O)N2CCCC2c2noc(C)n2)no1` (stereo not given): the INHIBITION turned out to be 2.97%.

For `COCc1cncc2c1CCN(C(=O)c1ccc(C)o1)C2`, the INHIBITION was 7.11%.

On to `Cc1nc(CC(=O)N2CCC(c3nn(C)c4ncccc34)CC2)cs1`, for which the INHIBITION is given as 26.8%. To `N[C@@H]1CCN(Cc2cccc(N3CCOCC3)c2)C[C@H]1O` belongs 58.6%; to `N#Cc1ccc(CN2CCCC2Cn2cccn2)cc1` (stereo not given), 9.14%; to `COC(=O)c1ccc(CN2CCC(c3n[nH]c(C)n3)CC2)s1`, 16.3%.

For the compound `CCc1nc(CCNC(=O)C2CC2)sc1C`, the INHIBITION is 2.69%. To `CC(C)CN1CCN(C)C2(CCN(c3nccs3)CC2)C1=O` belongs 45.2%.

As for `Cc1ccc(C(=O)NCc2ccccc2S(=O)(=O)N(C)CCO)cc1F`, the INHIBITION is -27.8%. To `COc1ccccc1C(C)Nc1ncc(C(N)=O)cc1Cl` (stereo not given) belongs -7.25%. For `CC(=O)NCCNC(=O)c1cc(COc2ccccc2)[nH]n1` the value was -3.83%; for `CC(C)CCCC1CN(C(=O)c2cnc[nH]2)CCO1` (stereo not given), -10.5%. For `COc1ccc2oc(-c3cn(C)nc3C)c(O)c(=O)c2c1` the value was 8.49%. As for `Cc1nn(CCC#N)c(C)c1CCC(=O)N(C)Cc1ccc(F)cc1F`, the INHIBITION is given as 78.3%.

With `COc1ccc(C(C)CCNC2CCN(c3ccccn3)CC2)cc1` (stereo not given), the INHIBITION stood at 53.4%. For `CCN(Cc1ccncc1)Cc1cn(-c2ccccc2)nn1` the value was 5.33%. Take `C1CCN(c2nc(N3CCOCC3)nc3[nH]nnc23)CC1`: the INHIBITION amounted to 36.7%. For `Cc1ccc(-c2nc(CN3CCOC(CN(C)C)C3)co2)cc1` (stereo not given) the value was 58.5%; for `Cc1cc2ccccc2n1CCC(=O)NCc1ncc[nH]1`, 20.5%.

On to `COc1ccc(CN2CCOC3(CCCN(c4cnccn4)C3)C2)cc1` (stereo not given), for which the INHIBITION is reported as 44.2%.

As for `O=C(NCCN1CCCC1)c1cc2c(s1)CCN2c1ncccn1`, the INHIBITION is on record as 61.1%. For `COC(=O)Cn1c(=O)[nH]c2cn(-c3ccc(Br)cc3)c(=O)n21` the value was -38.6%; for `O=C([C@@H]1CCCO1)N1CCN(Cc2ccncc2)c2ncccc2C1`, 40.3%; for `COc1ccc(S(=O)(=O)NC2(CC(N)=O)CCC2)cc1`, 42.7%.

Take `CCOc1ccccc1C(C(=O)O)N(C)Cc1nc(C)c[nH]1` (stereo not given): the INHIBITION was determined as 21.1%. To `Cc1noc(C)c1C(=O)N1CCCC1c1c(C)nn(C)c1C` (stereo not given) belongs -50.5%; to `COc1ccccc1N1CCN(C(=O)Cn2nc(C)c(Cl)c2C)CC1`, -29.2%; to `CC(C)N1CCn2c(COCC3CCOCC3)cnc2C1C` (stereo not given), 39.4%.

Regarding `CCO[C@@H]1CN(Cc2scnc2C)[C@@H]2CCCO[C@@H]21`, the INHIBITION was determined as -6.39%.

As to `Cc1nc(C)n(CC2CCCN2Cc2cn3ccccc3n2)n1` (stereo not given), the INHIBITION was found to be -17.6%. To `CCOCC1CN(CCc2ccccc2)Cc2c1cnn2C` (stereo not given) belongs 50%; to `CC(CN(C)C)Nc1nc(O)cc(Cc2ccccc2F)n1` (stereo not given), 39.3%; to `Cc1cc(NCCc2nnc(N)s2)nc(-c2cccnc2)n1`, 16.7%. To `NC(=O)N1CCCC(C(=O)Nc2cccc(Cl)c2)C1` (stereo not given) belongs 37.5%; to `CC(C)c1nnc(NC(=O)CCC(=O)NCC2CCCO2)s1` (stereo not given), 52.5%; to `Cc1ccc(NC(=O)Cn2ncc(SCC(N)=O)c(Cl)c2=O)cc1`, 30.5%.

With `CCOc1ccc(CN[C@@H]2COC[C@H]2c2ccc(F)cc2)cc1`, the INHIBITION came out at -16%. For `Cc1nc(NC2CCS(=O)(=O)CC2)cc(C2CCCNC2)n1` (stereo not given) the value was 62.2%; for `CCNC(=O)[C@@H]1C[C@H](N)CN1C1CCN(c2ccccc2OC)CC1`, 55.4%. To `CC(NC(=O)C1=NN(C)C(=O)CC1)c1ccccc1Cl` (stereo not given) belongs 35.4%. For `Cc1nnc(N2CCCC2)c(C(N)=O)c1C` the value was 6.24%. With `O[C@@H]1Cc2ccccc2[C@@H]1Nc1ncccc1F`, the INHIBITION was 18%.

For `COc1ncccc1NC(=O)C1CC(=O)N(Cc2ccccn2)C1` (stereo not given), the INHIBITION came to -8.69%. For `CC(C)c1nn(C)c(Cl)c1CNCC(=O)N1CCN(C)CC1` the value was 26.4%; for `Cc1nccn1-c1ccc(N2CCC(NC(C)CC(C)C)CC2)cc1` (stereo not given), 38.5%.

Regarding `C=C(C)CN1CCC(NC(=O)Nc2ccc(F)c(C(N)=O)c2)CC1`, the INHIBITION came to 42.3%.

In the case of `CN(C)c1nc2n(c(=O)n1)CCN2C(=O)Nc1cccc(Cl)c1`, the INHIBITION amounted to 78.1%. For `CNc1cc(CNC(=O)c2ccccc2OC)nc(-c2ccncc2)n1` the value was 23.4%. For `O=C(NCc1ccccc1CN1CCC(O)CC1)Nc1ccncc1` the value was -8.19%; for `CCc1cc(N(C)Cc2ncc[nH]2)nc(N2CCOCC2)n1`, 25.8%.
